In PubChem BioAssay (NCATS):
Records with an inconclusive call do not appear. The source made the active and inactive calls. The call rests on the fitted dose curve; in most records, active means well fitted cell-killing curve with a large enough effect; inconclusive means small, poorly fitted or top-dose-only effect, or effect the other way; inactive means no such curve, though single readings can be large or run the other way. Non-standard residues stand in square brackets, D forms with d. Residues, ends and D or L forms follow the SMILES beside them. Peptide text beside a SMILES is read from it. *: point of attachment. Sta = CC(C)C[C@H](N)[C@@H](O)CC(=O)O; Isovaleryl = CC(C)CC(=O)*
Potency means the concentration at half of the fitted maximal effect.

Test: Quantitative High-Throughput drug screen in 47 multiple myeloma cell lines against the NCATS MIPE library collection: OCIMY7_PLB cell viability assay (AID 1918987); further: nearly all actives have a fitted effect of over 65% in size
Conditions: OCI-MY7 myeloma viability, CellTiter-Glo ATP, 48 h; series mostly up to 45.8 µM
Text: PI: Beverly A. Mock Ph.D.
Laboratory of Cancer Biology and Genetics,
Center for Cancer Research, National Cancer Institute,
National Institute of Health, Bethesda, Maryland
Drug resistance and disease progression are common in multiple myeloma (MM) patients, underscoring the need for new therapeutic combinations. […] We hypothesized that effective combinations would reduce MYC expression and enhance p16 activity. […] These preclinical data identify potentially useful drug combinations for evaluation in drug-resistant MM and reveal potential mechanisms of combined drug sensitivity.
Described herein is the primary MIPE qHTS used to cherrypick compounds. Validated compounds were then further tested for potential synergistic activiy.
[1] Peat TJ, Gaikwad SM, Dubois W, Gyabaah-Kessie N, Zhang S, Gorjifard S, Phyo Z, Andres M, Hughitt VK, Simpson RM, Miller MA, Girvin AT, Taylor A, Williams D, D'Antonio N, Zhang Y, Rajagopalan A, Flietner E, Wilson K, Zhang X, Shinn P, Klumpp-Thomas C, McKnight C, Itkin Z, Chen L, Kazandijian D, Zhang J, Michalowski AM, Simmons JK, Keats J, Thomas CJ, Mock BA. Drug combinations identified by high-throughput screening promote cell cycle transition and upregulate Smad pathways in myeloma. Cancer Lett. 2023 Aug 1;568:216284. doi: 10.1016/j.canlet.2023.216284. Epub 2023 Jun 24. PMID: 37356470; PMCID: PMC10408729.
SEQUENCE No. (e.g., 1, 2, 3, etc.); […] (e.g., Cells, Incubation, Reagent, etc.); VALUE and DESCRIPTION.
1; Cells; 5 uL; white, solid bottom 1536-well Greiner assay plate.
2; Compounds; 23 nL; Kalypsis pin tool (Wako USA) equipped with a 1536-well pin head to transfer to the assay plates.
3; Incubation; 48 hours; 37C incubation.
4; Reagent;5uL; CellTiter Glo (Promega).
5; Detector; 425V; Luminescence; Viewlux PerkinElmer.
NOTES (numbers refer to Sequence numbers above)
1. The cell-based screening methods employed in this study were like those previously published. Briefly, the corresponding myeloma cell lines were screened in 1,536-well plates with 500 cells, 5-uL per well for inhibition of cell viability (assessed by measuring ATP levels with CellTiterGlo).
2. NCATS MIPE 4.0 library of approved and investigational drugs were added using the Kalypsis pin tool. Wells treated with DMSO only for 100% viability and media only for 0% viability were used as controls.
3. The assay plates were covered and incubated for 48 hours in a 37C, 5% CO2 incubator with controlled humidity.
4. After 48 hours, CellTilter-GloTM luminescent substrate mix (Promega) reagent was added to the assay plate and plates we incubated for 5 min at room temperature.
5. Signal was measured as median relative luminescence units on a ViewLux (PerkinElmer) multiplate reader.
[1] Heske CM, Davis MI, Baumgart JT, Wilson K, Gormally MV, Chen L, Zhang X, Ceribelli M, Duveau DY, Guha R, Ferrer M, Arnaldez FI, Ji J, Tran HL, Zhang Y, Mendoza A, Helman LJ, Thomas CJ. Matrix Screen Identifies Synergistic Combination of PARP Inhibitors and Nicotinamide Phosphoribosyltransferase (NAMPT) Inhibitors in Ewing Sarcoma. Clin Cancer Res. 2017 Dec 1;23(23):7301-7311. doi: 10.1158/1078-0432.CCR-17-1121. Epub 2017 Sep 12. PMID: 28899971; PMCID: PMC6636827.
In the case of `O=C(NCC1CCCCN1)c1cc(OCC(F)(F)F)ccc1OCC(F)(F)F` (stereo not given), the Potency is reported as 7.43 µM (active).
With `COC1=C(OC)C(=O)C(CCCCCCCCCCO)=C(C)C1=O` the Potency was 16.6 µM (active).
With `Cn1c(NCCN(CCO)CCCc2ccc([N+](=O)[O-])cc2)cc(=O)n(C)c1=O` the Potency was “inactive”.
With `CCOC(=O)C(C)Oc1cccc2c(=O)n(CC(=O)Nc3ccc4c(c3)OCCO4)ccc12` (stereo not given) the Potency was “inactive”.
In the case of `O=Nc1c(-c2c(O)[nH]c3cc(Br)ccc23)[nH]c2ccccc12`, the Potency is reported as 1.87 µM (active).
With `COC(=O)[C@H](Cc1ccccc1)NC(=O)[C@@H](N)CC(=O)O` (H-Asp-Phe-OMe) the Potency was “inactive”.
With `COc1cc(Nc2c(C#N)cnc3cc(OCCCN4CCN(C)CC4)c(OC)cc23)c(Cl)cc1Cl` the Potency was 0.743 µM (active).
For `CCCc1cc(=O)[nH]c(=S)[nH]1`, the Potency was “inactive”.
For `C[C@@H](N)C1CCC(C(=O)Nc2ccncc2)CC1` (stereo not given in full), the Potency was 11.8 µM (active).
With `CN(C)C(=O)[C@H](O)[C@H](Cc1ccccc1)NC(=O)c1cc2cc(Cl)ccc2[nH]1` the Potency was 2.96 µM (active).
For `CC(C)c1ccc2c(c1)c(SC(C)(C)C)c(CC(C)(C)C(=O)O)n2Cc1ccc(Cl)cc1`, the Potency was 14.8 µM (active).
For `NNc1nncc2ccccc12`, the Potency was “inactive”.
For `COc1cc2c(N3CCN(C(=O)Nc4ccc(OC(C)C)cc4)CC3)ncnc2cc1OCCCN1CCCCC1`, the Potency was 16.6 µM (active).
With `N[C@@H](Cc1cc(I)c(Oc2cc(I)c(O)c(I)c2)c(I)c1)C(=O)O` the Potency was “inactive”.
In the case of `CC(C)CC(=O)N[C@H](C(=O)N[C@H](C(=O)N[C@@H](CC(C)C)[C@@H](O)CC(=O)N[C@@H](C)C(=O)N[C@@H](CC(C)C)[C@@H](O)CC(=O)O)C(C)C)C(C)C` (Isovaleryl-VV[Sta]A[Sta]-OH), the Potency is reported as “inactive”.
For `O=C(O)c1cn(-c2ccc(F)cc2)c2cc(N3CCNCC3)c(F)cc2c1=O`, the Potency was “inactive”.
For `CC(C)c1ccc2oc3nc(N)c(C(=O)O)cc3c(=O)c2c1`, the Potency was 18.7 µM (active).
In the case of `O=C(O)c1cccnc1Nc1cccc(C(F)(F)F)c1`, the Potency is reported as “inactive”.
With `Nc1nc(Cl)nc2c1ncn2[C@H]1C[C@H](O)[C@@H](CO)O1` the Potency was 0.001 µM (active).
For `CS(=O)(=O)OCCCCOS(C)(=O)=O`, the Potency was “inactive”.
For `Cc1cc(Cl)ccc1OCCCC(=O)NO`, the Potency was 0.59 µM (active).
In the case of `CN(C)c1ccc2nc3ccc(=[N+](C)C)cc-3sc2c1`, the Potency is reported as 2.35 µM (active).
In the case of `Cc1cc(C2CCCCC2)n(O)c(=O)c1`, the Potency is reported as 7.43 µM (active).
With `Cc1ccc(S(=O)(=O)NC(=O)NN2CC3CCCC3C2)cc1` (stereo not given) the Potency was 20.9 µM (active).
With `CC(C)c1nc(CN(C)C(=O)N[C@H](C(=O)N[C@@H](Cc2ccccc2)C[C@H](O)[C@H](Cc2ccccc2)NC(=O)OCc2cncs2)C(C)C)cs1` the Potency was 20.9 µM (active).
For `COC(=O)C1=C(C)NC(C)=C(C(=O)OCCCN2CCC(c3ccccc3)(c3ccccc3)CC2)C1c1cccc([N+](=O)[O-])c1` (stereo not given), the Potency was “inactive”.
For `Cc1c(C(=O)NN2CCCCC2)nn(-c2ccc(Cl)cc2Cl)c1-c1ccc(Cl)cc1`, the Potency was 16.6 µM (active).
With `Cc1cc2cc3c(C)cc(=O)oc3c(C)c2o1` the Potency was 26.4 µM (active).
With `Nc1nc(N)c(N=O)c(OCC2CCCCC2)n1` the Potency was 1.48 µM (active).
In the case of `Cc1ccc(Nc2nccc(N(C)c3ccc4c(C)n(C)nc4c3)n2)cc1S(N)(=O)=O`, the Potency is reported as 18.7 µM (active).
In the case of `Nc1cccc2c1CN(C1CCC(=O)NC1=O)C2=O` (stereo not given), the Potency is reported as 0.0382 µM (active).
In the case of `Cc1cccc(CN2CCN(C(c3ccccc3)c3ccc(Cl)cc3)CC2)c1` (stereo not given), the Potency is reported as 9.35 µM (active).
With `O=C1c2c(O)cc(O)cc2OC(c2ccc(O)c(O)c2)C1O` (stereo not given) the Potency was 14.8 µM (active).
For `Oc1ccc(-c2nc(-c3ccc(F)cc3)c(-c3ccncc3)[nH]2)cc1`, the Potency was 9.35 µM (active).
In the case of `Clc1ccc(C(Cn2ccnc2)OCc2c(Cl)cccc2Cl)c(Cl)c1` (stereo not given), the Potency is reported as 29.6 µM (active).
With `CC[C@]1(O)C[C@H]2CN(CCc3c([nH]c4ccccc34)[C@@](C(=O)OC)(c3cc4c(cc3OC)N(C=O)[C@H]3[C@@](O)(C(=O)OC)[C@H](OC(C)=O)[C@]5(CC)C=CCN6CC[C@]43[C@@H]65)C2)C1` the Potency was 0.0235 µM (active).
In the case of `O=C(CCc1ccc(O)cc1)c1c(O)cc(O)cc1O`, the Potency is reported as 0.148 µM (active).
In the case of `CCN(CC)CCOc1ccc(Nc2ncc3cc(-c4c(Cl)cccc4Cl)c(=O)n(C)c3n2)cc1`, the Potency is reported as 1.48 µM (active).
For `CN(C)CCCC1(c2ccc(F)cc2)OCc2cc(C#N)ccc21` (stereo not given), the Potency was 11.8 µM (active).
With `CC(C)C[C@H](NC(=O)[C@H](Cc1ccccc1)NC(=O)c1cnccn1)B(O)O` the Potency was 0.001 µM (active).
